Screening data (PubChem)
Compounds with a hit are over-represented: about 7.9% of the library has one in this group of screens.
SW480 rereplic: DNA re-replication induction in SW480 cells; SW480 DNA re-replication, Hoechst DNA content imaging, 48 h; Potency, µM (highest dose often 46.1 µM), without a hit: at the highest dose re-replication activation, hits mostly activators; 340,000 compounds, 1.8% hits; AID 624297; also: % of control where 0% means no effect; nearly all actives have a fitted effect of over 55% in size
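Per well, 250 cells were exposed to pinned compound for 48 hr. Nuclear DNA was visualised with Hoechst (40 min, 37 C) and total object intensity recorded by fluorescence scanning.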
KB-3-1 cytotox: KB-3-1 parental cell cytotoxicity | KB-3-1 viability, CellTiter-Glo ATP luminescence, 72 h | Potency, µM (highest dose often 46.1 µM), actives largely listed as cytotoxic | 400,000 compounds, 1.4% hits | AID 1347075; also: % is scaled to controls: 0 for no effect and ±100 for the full control effect; nearly all actives have a fitted effect of over 60% in size
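72 h, 37 °C compound treatment of KB-3-1 parental cells; CellTiter-Glo added, 10 min, luminescence read. Data corrected against DMSO-only plates and normalized before curve fitting.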
HT1080 IDH1KD tx: HT-1080 IDH1 knockdown cell toxicity (counter line); 360,000 compounds, 2% hits; Potency, µM (titrated, usually from 46.1 µM), for the others: at the highest dose activity, negative = toxicity, actives largely listed as cytotoxic; AID 686971; HT-1080 IDH1 knockdown viability, ATP luminescence, 48 h;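 also: 0% = DMSO wells and -100% = cell-free medium wells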
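CellTiter-Glo luminescence after 48 h compound exposure at 37 degrees C of IDH1-knockdown HT-1080 cells in 5% FBS RPMI. %Activity scaled between DMSO wells and cell-free media wells, with curves fitted and assigned curve classes.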
MCF10A rerep: inducers of DNA re-replication in MCF 10A breast cells; MCF 10A DNA re-replication, Hoechst nuclear intensity, 48 h; Potency, µM (top dose mostly 46.1 µM), inactives show at the highest dose activity, positive = re-replication, actives largely listed as activators; 350,000 compounds, 2.9% hits; AID 624296; also: % of control where 0% means no effect; nearly all actives have a fitted effect of over 50% in size
HT1080-NT tox: kills 2HG-producing HT-1080-NT fibrosarcoma cells. 360,000 compounds, 1.6% hits. HT-1080-NT fibrosarcoma viability, CellTiter-Glo ATP luminescence, 48 h. Potency, µM (series often up to 46.1 µM), without a hit: top-dose activity, negative = less viability, usual class: cytotoxic;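 also: NT is the 2HG producing partner of a matched IDH1 knockdown line; 0% = DMSO-treated cells and -100% = media-only wells without cells; nearly all actives have a fitted effect of over 55% in size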
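A 48-hour cytotoxicity screen used HT-1080-NT cells plated 2 hours before compound delivery. ATP-based CellTiter-Glo luminescence measured viability, normalized to DMSO and no-cell controls.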
KB-V1 cytotox: KB-V1 MDR subline cytotoxicity; KB-V1 MDR cells viability, CellTiter-Glo, 72 h; Potency, µM (highest dose often 46.1 µM), actives largely listed as cytotoxic; 400,000 compounds, 3.4% hits; AID 1347076; also: % is scaled to controls: 0 for no effect and ±100 for the full control effect; nearly all actives have a fitted effect of over 60% in size
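Compound-treated KB-V1 multidrug-resistant cells, 72 h, 37 degrees C; viability by CellTiter-Glo. Fitted qHTS curves give the values.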
Numbers without * were called inactive; i = inactive; ? = inconclusive; · = no result shown; [ ] = dose if it differs, or a comment. Calls follow the shape of the dose curve; as a rule, active = well fitted curve in the direction sought with a large enough effect; inconclusive = small, poorly fitted or top-dose-only effect, or another doubt; inactive = no such curve, though single readings can be large; an effect the other way counts as inactive or inconclusive. Potency is read from the fitted curve at half-maximal effect.

SMILES	SW480 rereplic	KB-3-1 cytotox	HT1080 IDH1KD tx	MCF10A rerep	HT1080-NT tox	KB-V1 cytotox
CCOC(=O)c1ccc(Nc2nc(N)c3cc(OC)c(OC)cc3n2)cc1	?	i	-0.3%	20.6µM*	-2.1%	i
CCOC(=O)N1CCN(C(=O)c2ccc3c(c2)N(Cc2ccccc2)CCS3)CC1	-0.4%	?	0.6%	18.1%	2.8%	?
CCN(CC)S(=O)(=O)c1ccc(NC(=O)CSc2nnc3c(n2)[nH]c2ccccc23)cc1	·	·	22.4µM*	·	12.6µM*	·
Cc1noc(C)c1C(=O)N1CCCC(C(=O)c2cccc(C(F)(F)F)c2)C1 (stereo not given)	5.8µM*	i	9.9%	-1.7%	13.8%	i
CCSc1ncc(Cl)c(C(=O)N2CCN(c3ccccc3OC)CC2)n1	·	6.51µM*	·	·	·	3.66µM*
COc1ccc(N=C2SCC(c3ccccc3)=NN2C)cc1	-6.1%	i	-5.6%	-1.3%	-8.1%	i
N#Cc1cc2c(=O)n3ccccc3nc2n(-c2ccc(Cl)cc2)c1=O	?	i	0.9%	0.517µM*	-1.6%	i
C=CCn1cnc2c(c1=O)c1nc3ccccc3nc1n2/N=C/c1cc(OC)c(OC)c(OC)c1	-1.4%[9.22 µM]	i	?	?	?	?
Cc1c(C(=O)N2CCCCC2)c(S(=O)(=O)N2CCN(c3ccc(F)cc3)CC2)c(C)n1C	-5.6%	i	-1.3%	?	2.3%	i
Cc1nc2scc(-c3cccs3)c2c(=O)n1CC(=O)O	-2.3%	i	26.4%	-3.8%	12.6%	i
CCCCCCNC(=O)O[C@H]1Cn2c(=O)ccc(=O)n2[C@@H]2CN(S(=O)(=O)c3ccc(C)cc3)C[C@]12O	·	16.4µM*	23.1µM*	·	16.4µM*	i
COc1ccc2c(c1)CCc1c(C(=O)N3CCCCCC3)noc1-2	-2.8%	i	-0.9%	?	-1.6%	14.6µM*
Clc1ccc(CN2C3=NCCCN3c3ccccc32)cc1	-1.9%	?	-26.8%	5.5%	?	i
COc1ccc2c(c1OC)C(=O)OC2Nc1nc(-c2cc3cc(Br)ccc3oc2=O)cs1 (stereo not given)	?	i	-24.8%	?	-26.1%	i
CCNC(=O)CON=C1c2ccccc2-c2ccccc21	0.9%	i	-1.2%	2.6%	-5.2%	i
COc1ccc(N2CCN(C(=O)c3nc(SC)ncc3Cl)CC2)cc1	·	i	·	·	·	i
COc1ccc(N2CCN(c3cnc4ccccc4n3)CC2)cc1	129.7%	i	7.0%	?	-2.1%	i
CCCCCC[N+](C)(C)CCSSCC[N+](C)(C)CCCCCC	-4.1%	i	1.2%	5.5%	11.3%	i
Cc1ccccc1C(=O)c1c[nH]c(C(=O)N2CCN(c3ccccc3F)CC2)c1	13.2%	i	?	22.2%	-24.7%	i
COc1cccc(Cn2c(NCc3cccnc3)nc3c2c(=O)n(C)c(=O)n3C)c1	-2.4%	3.66µM*	5.17µM*	1.6%	4.61µM*	i
CNC(=S)Nc1cc(S(=O)(=O)Nc2cc(Cl)ccc2Cl)ccc1N1CCCC1	-13.4%	i	-8.1%	-5.7%	-11.3%	i
O=C(Nc1ccc(Br)c(C(F)(F)F)c1)c1ccc(C(F)(F)F)cc1	?	?	13µM*	14.6µM*	20.6µM*	?
COc1ccc(Cn2nnnc2C(c2cccs2)N2CCCCCC2)cc1 (stereo not given)	18.9%	?	-18.5%	5.4%	-18.0%	16.4µM*
Cc1ccc(S(=O)(=O)N(C)Cc2ccc(C(=O)N/N=C/c3ccc(OC(F)F)cc3)cc2)cc1	2.8%	i	-8.8%	?	-2.8%	16.4µM*
CC(=O)Nc1nonc1NC(=O)CSc1nc2ccccc2o1	20.6µM*	i	1.2%	-3.0%	2.3%	i
SMILES	SW480 rereplic	KB-3-1 cytotox	HT1080 IDH1KD tx	MCF10A rerep	HT1080-NT tox	KB-V1 cytotox
S=c1[nH]c2nc(Cl)c(Cl)nc2[nH]1	·	i	-4.2%	·	-13.3%	i
COC(=O)CSc1c(-c2ccccc2)c2cc(Cl)ccc2[nH]c1=O	2.5%	i	0.9%	6.2%	6.4%	i
O=C1NC(Cc2c[nH]c3ccccc23)C(=O)N1Cc1ccc(CN2C(=O)NC(Cc3c[nH]c4ccccc34)C2=O)cc1 (stereo not given)	26.6%	i	-13.5%	20.6µM*	-10.2%	i
CCOC(=O)C1(Cc2cccc(Cl)c2)CCCN(C(=O)c2ccco2)C1 (stereo not given)	28.8%	i	-3.0%	?	0.2%	i
CCOc1ccc(NC(=O)c2c(OC)cccc2OC)cc1	-4.7%	i	-3.2%	0.651µM*	-11.0%	i
O=C1NC(=Nc2ccc(Cl)cc2)SC1Cc1cc(Cl)ccc1Cl (stereo not given)	2.2%	i	-15.7%	?	-12.6%	14.6µM*
COc1ccc(C(=O)/C=C/C(=O)N(CC(=O)NCCC(C)C)Cc2cccs2)c(O)c1	?	i	-15.7%	-2.0%	-1.8%	10.3µM*
O=C(c1ccc(-c2cccc([N+](=O)[O-])c2)o1)N1CCN(c2ccc([N+](=O)[O-])cc2)CC1	4.1%	i	1.0%	1.5%	2.6%	i
CCCC[n+]1ccn(C2=C([O-])c3ccccc3C(=O)/C2=N\S(=O)(=O)c2ccc(Br)cc2)c1	-694.5%	i	?	?	?	i
Cc1nc2ccccc2c(=O)n1/N=C/c1ccc(O)c(O)c1O	-8.1%	i	-0.9%	-4.7%	-1.3%	i
O=C(CSc1nccc(=O)[nH]1)Nc1cc(C(F)(F)F)ccc1N1CCOCC1	-2.2%	i	-1.5%	-2.0%	-3.0%	i
COc1ccc(CCNC(=O)c2c(C)nn(-c3ccc(F)cc3)c2-n2cccc2)c(OC)c1OC	·	?	·	·	·	11.6µM*
CC1CCC(NC(=O)C2CCN(c3nc4ccccc4s3)CC2)CC1 (stereo not given)	-9.6%	?	11.7%	16.9%	15.4%	7.31µM*
O=C1N(c2ccccc2C(F)(F)F)O[C@]1(c1ccccc1)C1CCCCC1	13µM*	i	-12.0%	18.4µM*	-14.6%	i
CCCc1cc(=O)n2nc(N3CCC(C(=O)N4CCN(c5ccc(OC)cc5)CC4)CC3)sc2n1	-1.2%	i	13µM*	12.3%	?	i
O=C(O)C1=CC2C=C(Cl)C=CC2OC1=O (stereo not given)	-2.4%	i	-0.6%	6.3%	-0.7%	i
